From PubChem BioAssay (NCATS) come the findings set out here.

A number with no mark means an inactive call. Results filed as inconclusive are left out. Calls of active or inactive are those of the source. The call rests on the fitted dose curve; in most records, active means well fitted curve in the direction sought with a large enough effect; inconclusive means small, poorly fitted or top-dose-only effect, or another doubt; inactive means no such curve, though single readings can be large; an effect the other way counts as inactive or inconclusive.

Assay [1] can be described thus: Primary fluorescence-based thiol-reactive (MSTI) qHTS assay for identification of artifact compounds. (AID 1845221). Further: nearly all actives have a fitted effect of over 65% in size. Further: potency means the concentration at half of the fitted maximal effect.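 On activity change, negative = thiol reactive: series mostly up to about 54 µM; thiol-reactive compounds lower the probe fluorescence signal.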 The method, boiled down: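 Thiol-reactive compounds detected by quenching of 4 uM MSTI fluorescence (525/598 nm) after 1 h room-temperature dark incubation in PBS pH 7.4, 2% DMSO. qHTS titration; percent inhibition Hill-fitted against Acetyl-MSTI/MSTI controls.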

Assay [2] has as its system Nanoluciferase (engineered Oplophorus gracilirostris luciferase). In words: Primary Nanoluciferase (NLuc) qHTS assay for identification of artifact compounds. (AID 1845222).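 Further: series mostly up to about 54 µM; 0% = DMSO and -100% = no enzyme.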 An outline of the steps: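 Luminescence from secreted NLuc (filtered, 1:55-diluted S16 cell medium) read 5 min after Nano-Glo substrate; compounds preincubated 15 min, RT. Hill fits of inhibition normalized to DMSO and no-enzyme.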
A general note: Quantitative high-throughput screening tests each substance at several concentrations.

Assay [3] is described as follows: Primary redox qHTS assay for identification of artifact compounds. (AID 1845223).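 Further: 0% = DMSO and 100% = reference compound.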 The method, boiled down: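 Redox-cycling detection via DTT (250 uM final) oxidation coupled to Amplex Red (25 uM)/HRP (250 mU/mL) in HBSS. 15 min preincubation plus 30 min after DTT, room temperature. Ex/Em 525/598 nm; 4-parameter Hill fit against DMSO and 10 uM DA3003.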

As for `C[C@@H]1O[C@@H](O[C@@H]2[C@@H](O)[C@H](O[C@@H]3[C@@H](O)[C@@H](O)[C@H](O[C@H]4[C@H](OC(=O)[C@]56CCC(C)(C)C[C@H]5C5=CCC7[C@@]8(C)C[C@H](O)[C@H](O[C@@H]9O[C@@H](C)[C@H](O)[C@@H](O)[C@H]9O)[C@@](C)(CO)C8CC[C@@]7(C)[C@]5(C)C[C@H]6O)O[C@H](C)[C@H](O)[C@@H]4O)O[C@H]3C)OC[C@H]2O)[C@H](O)[C@H](O)[C@H]1O` (stereo not given in full), the activity change, negative = thiol reactive in assay [1] is 292% [at 11.5 µM]. In addition, the activity, negative = inhibition in assay [2] is 4.95% [at 11.6 µM]. Also, in assay [3], the redox activity (% of DA3003) was 10.9% [at 11.5 µM].
`COc1cccc(-c2ccc([C@@H](Oc3cc(-c4ccc(C[C@H](N)C(=O)O)cc4)nc(N)n3)C(F)(F)F)cc2)c1`: the Potency result in assay [1], in assay [2] and in assay [3] was “inactive” in each case.
In the case of `C[C@@]12C[C@]3(O)O[C@H](O1)[C@]1(COC(=O)c4ccccc4)[C@H]3C[C@@]12O[C@@H]1O[C@H](COC(=O)c2ccccc2)[C@@H](O)[C@H](O)[C@H]1O`, the Potency entry in assay [1], in assay [2] and in assay [3] was “inactive” in each case.
In the case of `CC1=C2C3OC(=O)C(C)C3(O)CCC2(C)CCC1=O` (stereo not given), the Potency in assay [1] is 23.8 µM (active). The Potency entry in assay [2] and in assay [3] was “inactive” in each case.
`CC(C)C(=O)O[C@@H]1[C@@H](O)[C@@H](O[C@H]2O[C@H](CO)[C@@H](O)[C@H](O)[C@H]2O)O[C@H](CO)[C@H]1O`: the Potency result in assay [1], in assay [2] and in assay [3] was “inactive” in each case.
As for `c1ccc(Nc2nc3c(s2)CCCc2[nH]ncc2-3)nc1`, in assay [1], the Potency was 1.5 µM (active). The Potency result in assay [2] and in assay [3] was “inactive” in each case.
`COC(=O)[C@@H]1C2CC3c4[nH]c5ccccc5c4CCN3CC2CC[C@@H]1O` (stereo not given in full): the Potency result in assay [1], in assay [2] and in assay [3] was “inactive” each time.
`CC1(CO)CC[C@]2(C(=O)O[C@@H]3O[C@H](CO)[C@@H](O)[C@H](O)[C@H]3O)CC[C@]3(C)C(=CCC4[C@@]5(C)C[C@H](O)[C@H](O[C@@H]6OC[C@@H](O)[C@H](O)[C@H]6O)[C@@](C)(CO)C5CC[C@]43C)C2C1` (stereo not given in full): the activity change, negative = thiol reactive in assay [1] was 76.2% [at 11.5 µM]. Further, the activity, negative = inhibition in assay [2] was 0% [at 11.6 µM]. Also, the redox activity (% of DA3003) in assay [3] was 6.69% [at 11.5 µM].
Regarding `CC(=O)OC[C@]12[C@H](OC(C)=O)C(=O)[C@@H]3[C@@H](OC(C)=O)[C@@]14O[C@@]3(C)COC(=O)c1cccnc1[C@@H](C)[C@H](C)C(=O)O[C@@H]([C@H](OC(C)=O)[C@@H]2OC(C)=O)[C@]4(C)O`, the Potency entry in assay [1], in assay [2] and in assay [3] was “inactive” throughout.
As to `CC(C)C1=CC2=CCC3[C@](C)(CCC[C@@]3(C)C(=O)O)C2CC1=O` (stereo not given in full), the Potency entry in assay [1], in assay [2] and in assay [3] was “inactive” in each case.
On to `CC1(C)CCCC2(C)C3=C(C(=O)OC3O)C(O)CC12` (stereo not given), for which the Potency entry in assay [1], in assay [2] and in assay [3] was “inactive” in each case.
As for `CC1(C)CC[C@]2(C(=O)O)CC[C@]3(C)C(=CCC4[C@@]5(C)CCC(O[C@@H]6OC[C@H](O)[C@H](O)[C@H]6O[C@@H]6O[C@H](CO)[C@@H](O)[C@H](O)[C@H]6O)[C@@](C)(CO)C5CC[C@]43C)[C@@H]2C1` (stereo not given in full), the Potency entry in assay [1], in assay [2] and in assay [3] was “inactive” each time.
Take `Clc1ccc(CN[C@H]2CCN(c3ncc(Br)cn3)C2)c(Cl)c1`: the Potency result in assay [1], in assay [2] and in assay [3] was “inactive” throughout.
With `COc1ncc(-c2ccc3c(Nc4cc(Oc5cc(F)cc(F)c5)cc(C(=O)O)c4)c(S(=O)(=O)NC4CC4)cnc3c2)c(OC)n1`, the Potency entry in assay [1], in assay [2] and in assay [3] was “inactive” each time.
Consider `CC(=O)O[C@H](C[C@@H](C)[C@H]1C(=O)[C@H](O)[C@@]2(C)[C@@H]3CCC4C(C)(C)[C@@H](O[C@@H]5OC[C@H](O)[C@H](O)[C@H]5O)CC[C@@]45C[C@@]35CC[C@]12C)[C@@H]1OC1(C)C` (stereo not given in full), for which the Potency result in assay [1], in assay [2] and in assay [3] was “inactive” in each case.
As for `O=C(c1ccc(C#Cc2cccc(F)c2)cn1)N1CC2CC2C1` (stereo not given), the Potency entry in assay [1], in assay [2] and in assay [3] was “inactive” each time.
Consider `CCC(CC)n1ccc2c(C(=O)NCc3c(C)cc(C)[nH]c3=O)cc(C#N)cc21`, for which the Potency result in assay [1], in assay [2] and in assay [3] was “inactive” in each case.
As for `CC(C)CNC(=O)/C=C/CCCCc1ccc2c(c1)OCO2`, the Potency result in assay [1], in assay [2] and in assay [3] was “inactive” in each case.
As for `CC1CCC2(C)C(CC(O)C(O)C23CO3)C1(C)CCC1=CC(=O)OC1O` (stereo not given), the Potency result in assay [1], in assay [2] and in assay [3] was “inactive” in each case.
On to `COC1(CC(C)C)NC(=O)C(O)(Cc2ccccc2)NC1=O` (stereo not given), for which the Potency result in assay [1], in assay [2] and in assay [3] was “inactive” throughout.
In the case of `OC[C@H]1O[C@@H](Oc2ccc3c(c2)OC[C@H]2c4cc5c(cc4O[C@@H]32)OCO5)[C@H](O)[C@@H](O)[C@@H]1O`, the Potency result in assay [1], in assay [2] and in assay [3] was “inactive” in each case.
With `COC(=O)C1=CO[C@@H](O[C@@H]2O[C@H](CO)[C@@H](O)[C@H](O)[C@H]2O)[C@@H]2[C@@H](C)[C@@H](O)C[C@H]12`, the Potency result in assay [1], in assay [2] and in assay [3] was “inactive” in each case.
Turning to `CC1(C)CC[C@]2(C(=O)O)CC[C@]3(C)C(=CCC4[C@@]5(C)C[C@H](O)[C@H](O[C@@H]6OC[C@H](O)[C@H](O)[C@H]6O)[C@@](C)(CO)C5CC[C@]43C)[C@@H]2C1` (stereo not given in full), the Potency entry in assay [1], in assay [2] and in assay [3] was “inactive” each time.
With `CC(C)C1(O[C@@H]2O[C@H](CO)[C@@H](O)[C@H](O)[C@H]2O)CC=C(CO)CC1` (stereo not given in full), the Potency in assay [1] was 11.7 µM (active). The Potency entry in assay [2] and in assay [3] was “inactive” in each case.
For the compound `CC(C)c1nc(N(C)S(C)(=O)=O)nc(-c2ccc(F)cc2)c1/C=C/[C@@H](O)C[C@@H](O)CC(=O)O`, the Potency result in assay [1], in assay [2] and in assay [3] was “inactive” throughout.
